Calls of active or inactive are those of the source. Calls come from the whole dose curve.
Test: G protein-coupled receptor (GPCR) small molecule agonists, calcium flux assay: HEK293 wild type cell line counter screen (AID 1920065)
Details: HEK293 WT calcium flux, fluorescence, agonist mode; series mostly up to 57.6 µM
From the text: U.S. Tox21 Program National Center for Advancing Translational Sciences [NCATS] Division of Preclinical Innovation [DPI] U.S. Environmental Protection Agency [EPA] National Institutes of Environmental Health Sciences [NIEHS] National Toxicology Program [NTP] U.S. Food and Drug Administration [FDA] Assay overview: The increased intracellular calcium release that occurred upon G protein-coupled receptor (GPCR) activation led to the frequent use of calcium flux assays to detect GPCR activation. For the purpose of studying and screening compounds that may activate GPCR, receptor-overexpressing models were typically generated using Hek293 wild-type (WT) cells. In order to eliminate the compounds that may have induced calcium release for non-specific activation, a counter-assay utilizing calcium flux on Hek293 WT cells was performed. The data were formulated in order to serve as a control for any calcium flux detection utilizing Hek293 cells with either GPCR overexpression or gene modification. The procurement of Hek293 WT cells from ATCC. Fluorescence intensity can be utilized to determine the activation of the compound in a calcium flux assay. As a counter control, this cell line was utilized to screen the Tox21 10K compound library.
Assay Protocol Summary: Hek293 cells were dispensed at 1500cells/4uL/well in 1536-well black wall/clear bottom plates using a multidrop dispenser. After the assay plates were incubated at a 37 C/5% CO2 incubator for 18 hours, 4 uL of Calcium Dye Solution was added to each well. The plates were incubated at 37 C for 1 hour. For agonist mode, 23 nL of compounds dissolved in DMSO, positive control (ATP) or DMSO only was transferred to the assay plate by a pin tool station. The fluorescence intensity in the plates was measured using FDSS 7000EX kinetic plate reader with a filter set of Ex/Em=480/540 for 3 min at 1 sec intervals. Each test compound was measured at 15 concentrations and in triplicates.
% is set by controls: 0 for no effect and ±100 for the full control effect.

| Compound | outcome | activation |
| --- | --- | --- |
| Cc1nc2n(c(=O)c1CCN1CCC(c3noc4cc(F)ccc34)CC1)CCCC2 | inactive |  |
| C=C(C)C(=O)OCC(C)(C)COC(=O)C(=C)C | inactive |  |
| CCN1CN(CC)CN(CC)C1 | inactive |  |
| CCc1cc(Cc2cc(CC)cc(C(C)(C)C)c2O)c(O)c(C(C)(C)C)c1 | inactive |  |
| O=C(Nc1cccc2c(=O)cc(-c3nn[nH]n3)oc12)c1ccc(OCCCCc2ccccc2)cc1 | inactive |  |
| COc1ccc2nc(SCc3ncc(C)c(OC)c3C)[nH]c2c1 | inactive |  |
| CC(C)CCCC(C)NCCC(C)C (stereo not given) | inactive |  |
| CCOC(=O)CC(=O)c1cc(F)c(Cl)nc1Cl | inactive |  |
| O=C1CCCN1CCO | inactive |  |
| CC(C)(C)OC(=O)N1C[C@@H](F)C[C@H]1C(=O)O | inactive |  |
| O=C(c1ccccc1)c1cccc(O)c1 | inactive |  |
| CCCCCCCC/C=C\CCCCCCCCCCCC(=O)O | inactive |  |
| C[N+](C)(C)CCCCCCCCCC[N+](C)(C)C | inactive |  |
| O=[N+]([O-])c1ccc(F)c(Cl)c1 | inactive |  |
| CCCC(=O)C(CC)Sc1ccoc1C (stereo not given) | inactive |  |
| COc1cc2c(cc1OC)-c1cc3ccc(OC)c(OC)c3c[n+]1CC2 | inactive |  |
| CCN(CC)CCOC(=O)C1(c2ccccc2)CCCC1 | inactive |  |
| CCCCCCCCCCOc1cc2c(=O)c(C(=O)OCC)c[nH]c2cc1OCC |  | 0.101% [at 5.23 µM] (inactive) |
| CO[Si](CCC1CCC2OC2C1)(OC)OC (stereo not given) | inactive |  |
| C[C@]12C=CC(=O)C=C1[C@@H](F)C[C@@H]1[C@@H]2[C@@H](O)C[C@@]2(C)[C@H]1CC[C@]2(O)C(=O)CO | inactive |  |

| Compound | outcome | activation |
| --- | --- | --- |
| O=[N+]([O-])c1c(Cl)cc(Cl)cc1Cl | inactive |  |
| CN1CCN(N)CC1 | inactive |  |
| O=C1CCCC(=O)C1 | inactive |  |
| CCCCCCCCCCCCCC(=O)OCC | inactive |  |
| C[C@@H]1C[C@H]2[C@@H]3CCC4=CC(=O)C=C[C@]4(C)[C@@]3(F)[C@@H](O)C[C@]2(C)[C@H]1C(=O)CO | inactive |  |
| Cc1cccc(C(C)(C)C)c1O | inactive |  |
| O=C(O)C(=O)Cc1c[nH]c2ccccc12 | inactive |  |
| O=C(O)Cc1ccc2c(c1)C(=O)c1ccccc1CO2 | inactive |  |
| O=Cc1ccccc1[N+](=O)[O-] | inactive |  |
| Nc1[nH]c(=O)ncc1F | inactive |  |
| CCOc1ccc([N+](=O)[O-])cc1 | inactive |  |
| CNc1ccc(O)cc1 | inactive |  |
| CCCCCCCCCCCC(=O)Cl | inactive |  |
| CN1CCC(=C2c3ccccc3C=Cc3ccccc32)CC1 | inactive |  |
| CN1CN(C)CN(C)C1 | inactive |  |
| Cc1c(C2(c3cc(Br)c(O)c(Br)c3C)OS(=O)(=O)c3ccccc32)cc(Br)c(O)c1Br | inactive |  |
| CN1CC(=O)NC1=N | inactive |  |
| Nc1nnc(-c2cccc(Cl)c2Cl)c(N)n1 | inactive |  |
| CC(C)(C)OC(=O)c1ccccc1C(=O)O | inactive |  |
| O=C1C(=O)c2ccccc2C(O)=C1C1CCC(c2ccc(Cl)cc2)CC1 (stereo not given) | inactive |  |

— PubChem BioAssay (Tox21)
